Holding throughout (conditions): mRNA level, 48 h; actives raise or lower the signal
Read-out in experiment [1]: Cytochrome P450 (CYP1A1), CYP1A1 (gene 1543)
Put plainly: LTEA_HepaRG_CYP1A1: Life Technologies and Expression Analysis (LTEA) Assay for Cytochrome P450 (CYP1A1) using HepaRG (AID 2283454). In short, it runs like this: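 Differentiated human HepaRG cells, after 48 h plating, exposed in duplicate for 48 h in serum-free induction medium to 8 half-log concentrations up to 100 uM in 0.5% DMSO. CYP1A1 mRNA by qRT-PCR, normalized to ACTB/GAPDH/POLR2A; bidirectional fit versus DMSO.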

Read-out in experiment [2]: CFLAR gene, CFLAR (gene 8837)
Put plainly: LTEA_HepaRG_CFLAR: Life Technologies and Expression Analysis (LTEA) Assay for CFLAR gene using HepaRG (AID 2283455). The method, boiled down:
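HepaRG, 48 h exposure, 8-pt conc-response (100 uM top, half-log), 0.5% DMSO vehicle, duplicates. CFLAR expression by qRT-PCR; ACTB/GAPDH/POLR2A normalization; gain or loss fit vs DMSO baseline.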

Read-out in experiment [3]: Forkhead box O1 (FOXO1), FOXO1 (gene 2308)
Nature of the experiment: LTEA_HepaRG_FOXO1: Life Technologies and Expression Analysis (LTEA) Assay for Forkhead box O1 (FOXO1) using HepaRG (AID 2283456). In short, it runs like this: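 Readout is FOXO1 transcript level by multiplexed qRT-PCR against three housekeeping genes, curve-fitted in both directions relative to 0.5% DMSO vehicle. Human HepaRG cultures received chemicals for 48 h, up to 100 uM in half-log steps.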

Read-out in experiment [4]: growth arrest and DNA damage 45 (GADD45A), GADD45A (gene 1647)
Put plainly: LTEA_HepaRG_GADD45A: Life Technologies and Expression Analysis (LTEA) Assay for growth arrest and DNA damage 45 (GADD45A) using HepaRG (AID 2283458). In short, it runs like this:
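Differentiated HepaRG cells were exposed in duplicate for 48 h in serum-free induction medium to 8-point half-log concentrations up to 100 uM in 0.5% DMSO. GADD45A mRNA was measured by TaqMan qRT-PCR, normalized to ACTB, GAPDH and POLR2A, with bidirectional fitting versus DMSO.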

Read-out in experiment [5]: Forkhead box O3 (FOXO3), FOXO3 (gene 2309)
Put plainly: LTEA_HepaRG_FOXO3: Life Technologies and Expression Analysis (LTEA) Assay for Forkhead box O3 (FOXO3) using HepaRG (AID 2283459). The method, boiled down:
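HepaRG, 48 h post-dose; 8 conc., half-log from 100 uM, 0.5% DMSO, duplicates; serum-free induction medium. Readout: FOXO3 mRNA, TaqMan qRT-PCR, housekeeping-normalized. Bidirectional curve fit vs DMSO baseline.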

Read-out in experiment [6]: ABC Transporter (ABCC3), ABCC3 (gene 8714)
Nature of the experiment: LTEA_HepaRG_ABCC3: Life Technologies and Expression Analysis (LTEA) Assay for ABC Transporter (ABCC3) using HepaRG (AID 2283462). In short, it runs like this:
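Differentiated human HepaRG cells exposed 48 h in serum-free induction medium, 0.5% DMSO vehicle, 8-point half-log series to 100 uM in duplicate. ABCC3 mRNA by qRT-PCR, normalised to ACTB, GAPDH, POLR2A; bidirectional fit vs DMSO.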

Read-out in experiment [7]: ABC Transporter (ABCB11), ABCB11 (gene 8647)
Put plainly: LTEA_HepaRG_ABCB11: Life Technologies and Expression Analysis (LTEA) Assay for ABC Transporter (ABCB11) using HepaRG (AID 2283463). The method, boiled down: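 ABCB11 transcript levels are read by Fluidigm TaqMan qRT-PCR after 48 h chemical treatment of human HepaRG cells. Concentrations span 100 uM downward in half-log steps with 0.5% DMSO; gain or loss is fitted against DMSO controls.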

Read-out in experiment [8]: ABC Transporter (ABCC2), ABCC2 (gene 1244)
Nature of the experiment: LTEA_HepaRG_ABCC2: Life Technologies and Expression Analysis (LTEA) Assay for ABC Transporter (ABCC2) using HepaRG (AID 2283464). In short, it runs like this: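 Differentiated HepaRG cells in serum-free induction medium exposed 48 h to eight half-log concentrations up to 100 uM, 0.5% DMSO, in duplicate. ABCC2 mRNA measured by qRT-PCR (TaqMan, Fluidigm), normalized to ACTB, GAPDH and POLR2A. Fitted in both directions against DMSO.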

Read-out in experiment [9]: Broad substrate specificity ATP-binding cassette transporter ABCG2 (Homo sapiens) (UniProt Q9UNQ0)
Put plainly: LTEA_HepaRG_ABCG2: Life Technologies and Expression Analysis (LTEA) Assay for ABC Transporter (ABCG2) using HepaRG (AID 2283465). In short, it runs like this: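 Read-out is ABCG2 mRNA induction or loss quantified by qRT-PCR after 48 h chemical treatment of human HepaRG cells, normalized to three housekeeping genes. Concentrations reached 100 uM top in half-log steps; fitting was bidirectional against 0.5% DMSO.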

Read-out in experiment [10]: ATP-citrate lyase (ACLY), ACLY (gene 47)
Nature of the experiment: LTEA_HepaRG_ACLY: Life Technologies and Expression Analysis (LTEA) Assay for ATP-citrate lyase (ACLY) using HepaRG (AID 2283466). The method, boiled down:
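HepaRG, 48 h exposure, 8-pt half-log dilutions (top 100 uM), 0.5% DMSO. Readout: ACLY mRNA, TaqMan qRT-PCR, housekeeping-normalized (ACTB/GAPDH/POLR2A). Bidirectional curve fit vs DMSO.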

Read-out in experiment [11]: Peroxisomal acyl-coenzyme A oxidase 1 (ACOX1) gene, ACOX1 (gene 51)
Put plainly: LTEA_HepaRG_ACOX1: Life Technologies and Expression Analysis (LTEA) Assay for Peroxisomal acyl-coenzyme A oxidase 1 (ACOX1) gene using HepaRG (AID 2283467). In short, it runs like this: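 Measured by qRT-PCR against three housekeeping genes: ACOX1 transcript change in human HepaRG cells after 48 h dosing. Concentrations ran up to 100 uM in half-log steps. Curves were fitted bidirectionally relative to 0.5% DMSO.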

Read-out in experiment [12]: Alkaline Phosphatase, Placental (ALPP) gene, ALPP (gene 250)
Nature of the experiment: LTEA_HepaRG_ALPP: Life Technologies and Expression Analysis (LTEA) Assay for Alkaline Phosphatase, Placental (ALPP) gene using HepaRG (AID 2283468). The method, boiled down:
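HepaRG cells plated 48 h, then exposed in duplicate for 48 h in serum-free induction medium to 8-point half-log series from 100 uM in 0.5% DMSO. ALPP mRNA by TaqMan qRT-PCR, normalized to ACTB/GAPDH/POLR2A; bidirectional fit versus DMSO.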

Read-out in experiment [13]: Bcl-2 (BAD) gene, BAD (gene 572)
Nature of the experiment: LTEA_HepaRG_BAD: Life Technologies and Expression Analysis (LTEA) Assay for Bcl-2 (BAD) gene using HepaRG (AID 2283469). The method, boiled down: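 BAD transcript change, measured by qRT-PCR against three housekeeping genes and fitted in both directions relative to 0.5% DMSO, after 48 h chemical treatment of human HepaRG liver cells at concentrations up to 100 uM.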

Read-out in experiment [14]: adenosine kinase (ADK) gene, ADK (gene 132)
Put plainly: LTEA_HepaRG_ADK: Life Technologies and Expression Analysis (LTEA) Assay for adenosine kinase (ADK) gene using HepaRG (AID 2283471). In short, it runs like this: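 ADK expression quantified by qRT-PCR, normalised to three housekeeping genes, after 48 h exposure of HepaRG cells to eight concentrations (top 100 uM, half-log steps, duplicate, 0.5% DMSO). Up- or down-regulation fitted relative to vehicle.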

Read-out in experiment [15]: Alpha-fetoprotein (AFP) gene, AFP (gene 174)
Put plainly: LTEA_HepaRG_AFP: Life Technologies and Expression Analysis (LTEA) Assay for Alpha-fetoprotein (AFP) gene using HepaRG (AID 2283472). The method, boiled down:
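Human HepaRG cells plated 48 h, then switched to serum-free induction medium and exposed in duplicate for 48 h to 8-point half-log series from 100 uM in 0.5% DMSO. AFP mRNA by qRT-PCR, normalized to ACTB, GAPDH, POLR2A; bidirectional fit versus DMSO.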

Read-out in experiment [16]: Bcl-2 (BAX) gene, BAX (gene 581)
Nature of the experiment: LTEA_HepaRG_BAX: Life Technologies and Expression Analysis (LTEA) Assay for Bcl-2 (BAX) gene using HepaRG (AID 2283470). The method, boiled down: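 Differentiated human HepaRG cells, plated 48 h then switched to serum-free induction medium, were exposed 48 h to 8 half-log concentrations up to 100 uM in 0.5% DMSO; BAX mRNA measured by qRT-PCR, normalized to ACTB, GAPDH, POLR2A.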

Read-out in experiment [17]: ABC Transporter (ABCB1), ABCB1 (gene 5243)
Put plainly: LTEA_HepaRG_ABCB1: Life Technologies and Expression Analysis (LTEA) Assay for ABC Transporter (ABCB1) using HepaRG (AID 2283460). In short, it runs like this: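 Expression of ABCB1 was quantified by qRT-PCR against three housekeeping genes after human HepaRG cultures received test chemicals for 48 hours. Concentrations spanned eight half-log steps topping at 100 uM in 0.5% DMSO; gain or loss of signal was fitted relative to vehicle.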

The source made the active and inactive calls. How the source made its calls: active means hit-call score of the fitted dose curve at least 0.9, where 1 is the maximum; inactive means score below 0.9.

Sequence of Broad substrate specificity ATP-binding cassette transporter ABCG2 (Homo sapiens) (Q9UNQ0 whole entry, looked up): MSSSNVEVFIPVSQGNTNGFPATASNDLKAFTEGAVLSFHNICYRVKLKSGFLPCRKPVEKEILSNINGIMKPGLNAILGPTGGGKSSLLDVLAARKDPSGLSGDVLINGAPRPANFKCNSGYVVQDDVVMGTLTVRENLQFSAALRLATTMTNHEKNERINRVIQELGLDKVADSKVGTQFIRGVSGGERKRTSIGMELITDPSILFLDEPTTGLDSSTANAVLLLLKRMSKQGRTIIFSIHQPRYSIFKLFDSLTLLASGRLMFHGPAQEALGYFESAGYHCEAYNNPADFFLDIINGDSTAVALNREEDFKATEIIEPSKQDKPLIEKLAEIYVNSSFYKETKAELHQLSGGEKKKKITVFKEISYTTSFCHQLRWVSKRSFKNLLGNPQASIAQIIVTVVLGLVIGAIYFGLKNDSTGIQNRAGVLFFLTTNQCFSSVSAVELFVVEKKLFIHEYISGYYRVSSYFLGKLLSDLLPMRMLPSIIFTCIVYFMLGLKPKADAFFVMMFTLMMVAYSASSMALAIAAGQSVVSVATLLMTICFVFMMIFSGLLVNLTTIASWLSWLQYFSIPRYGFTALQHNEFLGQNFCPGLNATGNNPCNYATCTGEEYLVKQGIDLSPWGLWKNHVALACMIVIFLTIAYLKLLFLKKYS

The AC50 is the concentration giving half of the maximal activity seen. As to `O=Cc1ccco1`, the AC50 in [1] is 50 µM (active). Besides, the call in [2], in experiment [3], in [4], in experiment [5], in experiment [6] and in [7] was inactive. Moreover, the compound was called inactive in experiment [8], in [9], in [10], in [11], in experiment [12] and in experiment [13]. The outcome in [14] and in [15] was inactive.
Consider `CS(=O)(=O)NC(=O)c1cc(Oc2ccc(C(F)(F)F)cc2Cl)ccc1[N+](=O)[O-]`, for which the half-maximal activity concentration (AC50) is 39.3 µM (active) in [1], 50 µM (active) in experiment [7] and 6.32 µM (active) in experiment [8]. Besides, the compound was classed as inactive in experiment [2], in [3], in [4], in experiment [5], in experiment [6] and in experiment [9]. Moreover, the result in experiment [10], in experiment [12], in [13], in experiment [16], in experiment [14] and in experiment [15] was inactive.
As to `CCNS(=O)(=O)C(F)(F)C(F)(F)C(F)(F)C(F)(F)C(F)(F)C(F)(F)C(F)(F)C(F)(F)F`, the concentration at half-maximal activity (AC50) in experiment [1] is 69.3 µM (active); in experiment [7] it was 23.7 µM (active); in experiment [15], 65.2 µM (active). Besides, the call in experiment [2], in experiment [3], in experiment [4], in [5], in experiment [17] and in [6] was inactive. In addition, the call in [8], in experiment [9], in experiment [10], in experiment [12], in experiment [13] and in experiment [16] was inactive.
In the case of `[Cl-].[Cl-].[Hg+2]`, the AC50 in [1] was 50 µM (active). The result in [2], in experiment [3], in [4], in [5], in experiment [6] and in experiment [7] was inactive. In addition, the compound was classed as inactive in experiment [8], in experiment [9], in [10], in [11], in experiment [12] and in experiment [13]. Further, the compound was classed as inactive in experiment [16], in experiment [14] and in experiment [15].
On to `C[N+](C)(C)CC1CO1` (stereo unspecified), for which the AC50 in [1] was 50 µM (active). Also, the outcome in experiment [2], in [3], in experiment [4], in experiment [5], in experiment [17] and in experiment [6] was inactive. The compound was classed as inactive in [7], in [8], in experiment [9], in experiment [10], in experiment [12] and in experiment [13]. Also, the result in [16] and in experiment [15] was inactive.
Turning to `Nc1ccc(Oc2ccc(N)cc2)cc1`, the half-maximal activity concentration (AC50) in experiment [1] is 37.5 µM (active). Moreover, the outcome in experiment [2], in experiment [3], in experiment [4], in experiment [5], in experiment [17] and in experiment [6] was inactive. Further, the compound was classed as inactive in experiment [7], in experiment [9], in experiment [10], in experiment [11], in [12] and in experiment [13]. Moreover, the result in [16] and in [15] was inactive.

For the origin of these results see PubChem BioAssay (EPA / NIEHS).
